Among the data in PubChem BioAssay (EPA / NIEHS) are outcome and AC50 values, retold here.

SMILES strings stand for the structures. Active and inactive are the calls of the source. How the source made its calls: active means hit-call score of the fitted dose curve at least 0.9, where 1 is the maximum; inactive means score below 0.9.

Read-out in experiment [1]: TIMP metallopeptidase inhibitor 1 (TIMP1), TIMP1 (gene 7076)
The experiment in a line: BSK_hDFCGF_TIMP1: BioMAP Diversity Plus: hDFCGF Assay for TIMP metallopeptidase inhibitor 1 (TIMP1) Biomarker Activity (AID 2283062). As to conditions: primary human foreskin fibroblasts; actives raise or lower the signal. In outline:
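Human skin fibroblasts (primary), hDFCGF system; compound exposure 24 h; TIMP-1 by ELISA; bidirectional fit vs DMSO negative control; overt cytotoxicity by SRB in parallel wells.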

Read-out in experiment [2]: Vascular cell adhesion molecule 1 (VCAM1), VCAM1 (gene 7412)
The experiment in a line: BSK_hDFCGF_VCAM1: BioMAP Diversity Plus: hDFCGF Assay for Vascular cell adhesion molecule 1 (VCAM1) Biomarker Activity (AID 2283065). As to conditions: primary human foreskin fibroblasts; actives raise or lower the signal. In short, it runs like this:
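Human foreskin fibroblast primary cells, chemical exposure 24 h; VCAM-1 by ELISA; bidirectional fit, DMSO = negative control/baseline.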

Read-out in experiment [3]: Intercellular Adhesion Molecule 1 (ICAM1), ICAM1 (gene 3383)
The experiment in a line: BSK_KF3CT_ICAM1: BioMAP Diversity Plus: KF3CT Assay for Intercellular Adhesion Molecule 1 (ICAM1) Biomarker Activity (AID 2283067). As to conditions: primary human keratinocytes with fibroblasts; actives raise or lower the signal. In short, it runs like this: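 ICAM-1 levels are measured by ELISA 24 h after dosing a primary human co-culture of keratinocytes and foreskin fibroblasts. Activity in either direction is fitted relative to DMSO vehicle.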

Read-out in experiment [4]: Interferon-gamma inducible Protein 10 (IP10), CXCL10 (gene 3627)
The experiment in a line: BSK_KF3CT_IP10: BioMAP Diversity Plus: KF3CT Assay for Interferon-gamma inducible Protein 10 (IP10) Biomarker Activity (AID 2283068). As to conditions: primary human keratinocytes with fibroblasts; actives raise or lower the signal. In outline:
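Signal is secreted/surface IP-10 by ELISA in a human primary skin co-culture of keratinocytes and foreskin fibroblasts, taken 24 h post-dosing; DMSO served as negative control.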

Read-out in experiment [5]: Interleukin-1 alpha (IL1a), IL1A (gene 3552)
The experiment in a line: BSK_KF3CT_IL1a: BioMAP Diversity Plus: KF3CT Assay for Interleukin-1 alpha (IL1a) Biomarker Activity (AID 2283070). As to conditions: primary human keratinocytes with fibroblasts; actives raise or lower the signal. In outline: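 Readout is IL-1a level by ELISA, compared bidirectionally with DMSO as baseline. Cells: human keratinocytes co-cultured with foreskin fibroblasts, harvested 24 h post-dose.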

Read-out in experiment [6]: TIMP metallopeptidase inhibitor 2 (TIMP2), TIMP2 (gene 7077)
The experiment in a line: BSK_KF3CT_TIMP2: BioMAP Diversity Plus: KF3CT Assay for TIMP metallopeptidase inhibitor 2 (TIMP2) Biomarker Activity (AID 2283071). As to conditions: primary human keratinocytes with fibroblasts; actives raise or lower the signal. In outline:
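Measurements come from ELISA detection of TIMP-2 at 24 hours in a dosed human keratinocyte and foreskin fibroblast co-culture. DMSO serves as negative control and baseline.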

Read-out in experiment [7]: Transforming growth factor beta 1 (TGFb1), TGFB1 (gene 7040)
The experiment in a line: BSK_KF3CT_TGFb1: BioMAP Diversity Plus: KF3CT Assay for Transforming growth factor beta 1 (TGFb1) Biomarker Activity (AID 2283072). The conditions noted are these: primary human keratinocytes with fibroblasts; actives raise or lower the signal. In short, it runs like this: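 TGF-b1 ELISA on a 24 h dosed co-culture of human keratinocytes and foreskin fibroblasts; cytotoxicity tracked in parallel cultures by SRB staining.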

Read-out in experiment [8]: Matrix Metallopeptidase 9 (MMP9), MMP9 (gene 4318)
The experiment in a line: BSK_KF3CT_MMP9: BioMAP Diversity Plus: KF3CT Assay for Matrix Metallopeptidase 9 (MMP9) Biomarker Activity (AID 2283074).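 On AC50: MMP9 protein level quantified by ELISA in the co-culture.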 As to conditions: primary human keratinocytes with fibroblasts; actives raise or lower the signal. In outline:
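Values come from bidirectional fitting relative to DMSO of MMP-9 levels, which were measured by ELISA. Measurements were taken 24 h after chemical dosing of a keratinocyte and foreskin fibroblast co-culture.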

Read-out in experiment [9]: urokinase plasminogen activator (uPA), PLAU (gene 5328)
The experiment in a line: BSK_KF3CT_uPA: BioMAP Diversity Plus: KF3CT Assay for urokinase plasminogen activator (uPA) Biomarker Activity (AID 2283075). The conditions noted are these: primary human keratinocytes with fibroblasts; actives raise or lower the signal. In short, it runs like this:
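Values derive from bidirectional fitting against DMSO controls. Keratinocyte/foreskin fibroblast co-cultures received chemical; 24 h later uPA was detected by ELISA, with SRB total-protein staining in parallel wells for overt cytotoxicity.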

Read-out in another experiment: CD40, CD40 (gene 958)
The experiment in a line: BSK_LPS_CD40: BioMAP Diversity Plus: LPS Assay for CD40 Biomarker Activity (AID 2283076). As to conditions: primary human HUVEC with PBMC; actives raise or lower the signal. In short, it runs like this:
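Cells were dosed, incubated 24 h, then assayed for CD40 by ELISA. Gain or loss of signal was analysed relative to DMSO controls. The culture paired human umbilical vein endothelium with peripheral blood mononuclear cells.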

Read-out in experiment [10]: E-selectin (Homo sapiens) (UniProt P16581)
The experiment in a line: BSK_LPS_Eselectin: BioMAP Diversity Plus: LPS Assay for Eselectin Biomarker Activity (AID 2283077). The conditions noted are these: primary human HUVEC with PBMC; actives raise or lower the signal. In short, it runs like this:
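Primary human vascular co-culture (endothelium plus PBMC) was dosed with chemical, then E-selectin quantified by ELISA at 24 h. Endpoint values derive from bidirectional curve fitting relative to DMSO.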

Read-out in experiment [11]: Interleukin-8 (IL8), CXCL8 (gene 3576)
The experiment in a line: BSK_LPS_IL8: BioMAP Diversity Plus: LPS Assay for Interleukin-8 (IL8) Biomarker Activity (AID 2283078). The conditions noted are these: primary human HUVEC with PBMC; actives raise or lower the signal. In outline: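 Readout is IL-8 by ELISA, taken 24 h after compounds were added to LPS-stimulated endothelial/PBMC co-cultures. Both increases and decreases relative to DMSO control were scored through bidirectional fitting.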

A short description of experiment [12]: BSK_LPS_SRB: Viability Assessment in the BioMAP Diversity Plus: LPS Assay (AID 2283079).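 Further: total protein by sulforhodamine B absorbance as a cytotoxicity measure; measured one day after compound addition; fitted in both directions against DMSO so loss or gain of signal counts.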 The conditions noted are these: primary human HUVEC with PBMC. In short, it runs like this: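 Readout is SRB absorbance at 560 nm (0.1% stain, TCA-fixed parallel cultures) as a total-protein cytotoxicity measure. Cells: primary human umbilical vein endothelium plus peripheral blood mononuclear cells, 24 h after chemical exposure; DMSO served as baseline.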

Read-out in experiment [13]: Interleukin-1 alpha (IL1a), IL1A (gene 3552)
The experiment in a line: BSK_LPS_IL1a: BioMAP Diversity Plus: LPS Assay for Interleukin-1 alpha (IL1a) Biomarker Activity (AID 2283080). As to conditions: primary human HUVEC with PBMC; actives raise or lower the signal. In short, it runs like this:
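ELISA read-out of IL-1 alpha from a human primary vascular co-culture (endothelium plus PBMC) under LPS, sampled 24 hours post-dosing. Activity was fitted in both directions relative to DMSO controls.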

Read-out in experiment [14]: Monocyte Chemoattractant Protein-1 (MCP1), CCL2 (gene 6347)
The experiment in a line: BSK_LPS_MCP1: BioMAP Diversity Plus: LPS Assay for Monocyte Chemoattractant Protein-1 (MCP1) Biomarker Activity (AID 2283081).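 On AC50: secreted MCP-1 protein quantified by ELISA in culture supernatant.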 As to conditions: primary human HUVEC with PBMC; actives raise or lower the signal. In short, it runs like this: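 Human endothelial–PBMC co-cultures were dosed with chemical, then LPS-driven MCP-1 levels were quantified by ELISA at 24 h. Activity in either direction was fitted versus DMSO negative control.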

Read-out in experiment [15]: Plasminogen activator inhibitor-1 (PAI1), SERPINE1 (gene 5054)
The experiment in a line: BSK_hDFCGF_PAI1: BioMAP Diversity Plus: hDFCGF Assay for Plasminogen activator inhibitor-1 (PAI1) Biomarker Activity (AID 2283066). As to conditions: primary human foreskin fibroblasts; actives raise or lower the signal. In outline: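 Human skin fibroblast cultures receive chemical for 24 h before PAI-1 is measured by ELISA; signal changes are fitted bidirectionally against DMSO-treated wells.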

Experiment [16] is described as follows: BSK_KF3CT_SRB: Viability Assessment in the BioMAP Diversity Plus: KF3CT Assay (AID 2283069).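 Further: read 24 h after compound addition; fitted for both signal gain and loss against DMSO baseline.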 As to conditions: primary human keratinocytes with fibroblasts. In short, it runs like this:
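Overt cytotoxicity is assessed as total protein by sulforhodamine B staining in parallel human skin co-cultures at 24 h after dosing. DMSO serves as negative control and baseline.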

Read-out in experiment [17]: Matrix Metallopeptidase 1 (MMP1), MMP1 (gene 4312)
The experiment in a line: BSK_hDFCGF_MMP1: BioMAP Diversity Plus: hDFCGF Assay for Matrix Metallopeptidase 1 (MMP1) Biomarker Activity (AID 2283064). As to conditions: primary human foreskin fibroblasts; actives raise or lower the signal. In outline:
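Human foreskin fibroblasts exposed to chemical for 24 h; MMP1 detected by ELISA, with DMSO as baseline for bidirectional fitting.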

Read-out in experiment [18]: C-C motif chemokine 2 (Homo sapiens) (UniProt P13500)
The experiment in a line: BSK_KF3CT_MCP1: BioMAP Diversity Plus: KF3CT Assay for Monocyte Chemoattractant Protein 1 (MCP1/CCL2) Biomarker Activity (AID 2283073). As to conditions: primary human keratinocytes with fibroblasts; actives raise or lower the signal. In outline: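 ELISA readout of MCP-1 after 24 h chemical dosing of a human skin primary co-culture of keratinocytes and foreskin fibroblasts. Activity was fitted in both directions against DMSO.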

Chain of E-selectin (Homo sapiens) (P16581 whole entry, looked up): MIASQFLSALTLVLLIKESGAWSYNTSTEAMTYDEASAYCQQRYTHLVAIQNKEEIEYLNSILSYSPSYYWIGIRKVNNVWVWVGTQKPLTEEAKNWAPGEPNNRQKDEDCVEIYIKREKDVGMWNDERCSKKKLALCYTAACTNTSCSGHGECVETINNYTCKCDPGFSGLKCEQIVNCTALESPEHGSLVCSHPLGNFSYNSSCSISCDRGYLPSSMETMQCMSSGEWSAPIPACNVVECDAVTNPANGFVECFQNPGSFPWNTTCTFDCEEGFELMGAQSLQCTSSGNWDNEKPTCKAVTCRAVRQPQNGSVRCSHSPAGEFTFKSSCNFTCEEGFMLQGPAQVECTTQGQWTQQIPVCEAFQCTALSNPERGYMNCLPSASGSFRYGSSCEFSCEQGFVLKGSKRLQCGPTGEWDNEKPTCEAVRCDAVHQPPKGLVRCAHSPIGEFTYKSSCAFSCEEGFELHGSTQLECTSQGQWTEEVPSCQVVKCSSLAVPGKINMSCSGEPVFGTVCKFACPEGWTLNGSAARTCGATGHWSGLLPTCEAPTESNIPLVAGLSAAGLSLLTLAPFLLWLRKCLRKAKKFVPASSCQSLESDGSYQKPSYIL

In the case of `COC(=O)[C@H]1[C@H]2C[C@@H]3c4[nH]c5cc(OC)ccc5c4CCN3C[C@H]2C[C@@H](OC(=O)c2cc(OC)c(OC)c(OC)c2)[C@@H]1OC`, the result in experiment [1], in [2], in experiment [3], in [4], in experiment [5] and in [6] was inactive. Also, the result in experiment [7], in experiment [8], in experiment [9], in experiment [10] and in [11] was inactive. Also, the AC50 (usually the concentration giving half of the maximal activity seen) with CD40, CD40 (gene 958) is 23.5 µM (active); in [12], 21.8 µM (active); in experiment [13], 22.6 µM (active); in experiment [14] it was 18.6 µM (active).
With `C/C=C/C=C/C(=O)O`, the result in experiment [1], in [2], in experiment [15], in experiment [3], in [4] and in [16] was inactive. The outcome in experiment [5] was “inactive”; in [6], “inactive”; in experiment [7], “inactive”; in experiment [8] it was “inactive”; in experiment [9], “inactive”; with CD40, CD40 (gene 958), “inactive”. For the same molecule, the outcome in [10], in [11], in experiment [13] and in experiment [14] was inactive.
On to `O=C(N[C@@H](c1ccccc1)[C@@H]1CCCCN1)c1cccc(C(F)(F)F)c1Cl`, for which the outcome in experiment [1], in experiment [17] and in [2] was inactive. Besides, the AC50 in experiment [15] was 9.69 µM (active); in [3], 30.7 µM (active); in experiment [4], 37.1 µM (active); in experiment [7], 20 µM (active); in experiment [8], 30.8 µM (active); in [9] it was 32.5 µM (active). Also, the AC50 in the experiment with CD40, CD40 (gene 958) was 20 µM (active); in experiment [10] it was 5.55 µM (active); in [11] it was 17.9 µM (active); in experiment [13], 20 µM (active); in experiment [14] it was 22.7 µM (active).
For the molecule `CC(=O)O[C@]1(C(C)=O)CC[C@H]2[C@@H]3C=C(Cl)C4=CC(=O)[C@@H]5C[C@@H]5[C@]4(C)[C@H]3CC[C@@]21C`, the outcome in [1], in experiment [17], in experiment [2], in experiment [3], in experiment [16] and in experiment [5] was inactive. The result in experiment [6], in [7], in experiment [8], in experiment [9], in [10] and in [11] was inactive. Moreover, the result in experiment [13] and in experiment [14] was inactive. Further, the AC50 was 1.74 µM (active) in experiment [15]; 31.5 µM (active) with CD40, CD40 (gene 958); 30.9 µM (active) in experiment [12].
Consider `CC(N)=O`, for which the outcome in experiment [1], in [2], in experiment [15], in [3], in experiment [4] and in experiment [16] was inactive. Further, the outcome in [5] is “inactive”; in experiment [7] it was “inactive”; in experiment [18] it was “inactive”; in experiment [8], “inactive”; in [9], “inactive”; with CD40, CD40 (gene 958), “inactive”. Besides, the outcome in experiment [10], in [13] and in [14] was inactive.
In the case of `COc1ccc(OC(F)(F)F)cc1CN[C@H]1CCCN[C@H]1c1ccccc1`, the outcome in experiment [1], in experiment [2], in experiment [15], in [3], in [4] and in experiment [16] was inactive. In addition, the result in [5], in [6], in experiment [7], in [18], in experiment [8] and in [9] was inactive. The outcome in experiment [10] and in experiment [13] was inactive. The AC50 was 26.6 µM (active) with CD40, CD40 (gene 958); 9.98 µM (active) in [11]; 20 µM (active) in experiment [12]; 7.98 µM (active) in experiment [14].
